Results on 6 molecules are retold here after PubChem BioAssay (NCATS).

For orientation: viability means a read-out of living cells in per cent, often relative to untreated cells.

Assay [1] in a line: Quantitative High-Throughput drug screen in 47 multiple myeloma cell lines against the NCATS MIPE library collection: KMS34_JCRB cell viability assay (AID 1918985). Note: nearly all actives have a fitted effect of over 40% in size. Note: potency is the fitted concentration of half-maximal effect. Put shortly: (§1)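 500 cells/well; MIPE 4.0 drugs pin-transferred; 48 h, 37C, 5% CO2. CellTiter-Glo, 5 min RT, luminescence. Controls: DMSO 100%, media 0%.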
Assay [2] in a line: Quantitative High-Throughput drug screen in 47 multiple myeloma cell lines against the NCATS MIPE library collection: OCIMY7_PLB cell viability assay (AID 1918987). Note: potency is the fitted concentration of half-maximal effect; nearly all actives have a fitted effect of over 65% in size. Put shortly:
as §1

Assay [3] in a line: Quantitative High-Throughput drug screen in 47 multiple myeloma cell lines against the NCATS MIPE library collection: OCIMY5_PLB cell viability assay (AID 1918988). Note: nearly all actives have a fitted effect of over 65% in size. Note: potency is the fitted concentration of half-maximal effect. In outline:
as §1

Assay [4] can be described thus: Quantitative High-Throughput drug screen in 47 multiple myeloma cell lines against the NCATS MIPE library collection: OPM1_PLB cell viability assay (AID 1918989). Note: nearly all actives have a fitted effect of over 40% in size. Note: potency is the fitted concentration of half-maximal effect. In outline: as §1
Assay [5] is described as follows: Quantitative High-Throughput drug screen in 47 multiple myeloma cell lines against the NCATS MIPE library collection: SKMM1_PLB cell viability assay (AID 1919863). Note: nearly all actives have a fitted effect of over 35% in size. Note: potency is the fitted concentration of half-maximal effect. The conditions noted are these: SKMM1 myeloma viability, CellTiter-Glo ATP, 48 h; viability: stronger effect = lower value. Put shortly:
as §1

Assay [6] is described as follows: Quantitative High-Throughput drug screen in 47 multiple myeloma cell lines against the NCATS MIPE library collection: U266_ATCC cell viability assay (AID 1919864). Note: potency is the fitted concentration of half-maximal effect; nearly all actives have a fitted effect of over 35% in size. In outline:
as §1

Assay [7] can be described thus: Quantitative High-Throughput drug screen in 47 multiple myeloma cell lines against the NCATS MIPE library collection: XG6_PLB cell viability assay (AID 1919865). Note: potency is the fitted concentration of half-maximal effect; nearly all actives have a fitted effect of over 40% in size. In outline: as §1
Assay [8] in a line: Quantitative High-Throughput drug screen in 47 multiple myeloma cell lines against the NCATS MIPE library collection: XG1_PLB cell viability assay (AID 1919866). Note: potency is the fitted concentration of half-maximal effect; nearly all actives have a fitted effect of over 35% in size. Put shortly:
as §1

The nature of assay [9]: Quantitative High-Throughput drug screen in 47 multiple myeloma cell lines against the NCATS MIPE library collection: VP6_DJ cell viability assay (AID 1919867). Note: potency is the fitted concentration of half-maximal effect; nearly all actives have a fitted effect of over 40% in size. In outline:
as §1

The nature of assay [10]: Quantitative High-Throughput drug screen in 47 multiple myeloma cell lines against the NCATS MIPE library collection: UTMC2_PLB cell viability assay (AID 1919868). Note: nearly all actives have a fitted effect of over 55% in size. Note: potency is the fitted concentration of half-maximal effect. The conditions noted are these: CellTiter-Glo ATP luminescence, 48 h; viability (% of DMSO control): at 45.8 µM (top of the series) unless noted. In outline: as §1
Assay [11] can be described thus: Quantitative High-Throughput drug screen in 47 multiple myeloma cell lines against the NCATS MIPE library collection: PE2_PLB cell viability assay (AID 1919869). Note: potency is the fitted concentration of half-maximal effect; nearly all actives have a fitted effect of over 35% in size. Put shortly:
as §1

Assay [12] is described as follows: Quantitative High-Throughput drug screen in 47 multiple myeloma cell lines against the NCATS MIPE library collection: RPMI8226_ATCC cell viability assay (AID 1919871). Note: potency is the fitted concentration of half-maximal effect; nearly all actives have a fitted effect of over 30% in size. Put shortly:
as §1

Assay [13] is described as follows: Quantitative High-Throughput drug screen in 47 multiple myeloma cell lines against the NCATS MIPE library collection: KMS11_JCRBsus cell viability assay (AID 1919873). Note: nearly all actives have a fitted effect of over 50% in size. Note: potency is the fitted concentration of half-maximal effect. In outline: as §1
A short description of assay [14]: Quantitative High-Throughput drug screen in 47 multiple myeloma cell lines against the NCATS MIPE library collection: KMS28BM_JCRB cell viability assay (AID 1919874). Note: nearly all actives have a fitted effect of over 35% in size. Note: potency is the fitted concentration of half-maximal effect. Put shortly:
as §1

Assay [15] can be described thus: qHTS drug screen for cell cycle checkpoint inhibitors in PARPi-resistant BRCA-mutant ovarian cancer cell lines. (AID 1963452; calls by dose curve). To be noted: PEO1/OlaR viability, CellTiter-Glo luminescence, 96 h, stronger effect = lower value. Put shortly:
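PEO1, PEO4 and PEO1/OlaR ovarian cancer cells, 600 per well, exposed 96 h at 37C to a dilution series. Viability read by CellTiter-Glo luminescence, normalized to DMSO and empty wells; activity summarized as Z-AUC.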
For orientation: qHTS replaces the single test concentration by a dilution series.

Assay [16] can be described thus: Quantitative High-Throughput drug screen in 47 multiple myeloma cell lines against the NCATS MIPE library collection: PCM6_Riken cell viability assay (AID 1919870). Note: potency is the fitted concentration of half-maximal effect; nearly all actives have a fitted effect of over 30% in size. In outline: as §1
Assay [17] is described as follows: Quantitative High-Throughput drug screen in 47 multiple myeloma cell lines against the NCATS MIPE library collection: OPM2_DSMZ cell viability assay (AID 1919872). Note: nearly all actives have a fitted effect of over 30% in size. Note: potency is the fitted concentration of half-maximal effect. In outline: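 Myeloma cells (500 per well) were exposed to MIPE 4.0 compounds by pin transfer and incubated 48 hours at 37C, 5% CO2. Viability was read as ATP by CellTiter-Glo luminescence, normalised to DMSO (100%) and media-only (0%) wells.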

Assay [18] in a line: qHTS profiling for inhibitors of Plasmodium falciparum proliferation (AID 504749). Note: potency is the fitted concentration of half-maximal effect; nearly all actives have a fitted effect of over 60% in size. To be noted: P. falciparum in erythrocytes, SYBR Green DNA, 72 h. In outline: (§2)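 SYBR Green fluorescence (ex 485 nm, em 535 nm) reports parasite DNA after 72 h compound exposure of infected red cells at 0.3% parasitemia, 2.5% hematocrit; signal normalized to 0.29 uM artemisinin and vehicle wells.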

A further assay has as its system 3D7. Described as above. To be noted: P. falciparum in erythrocytes, SYBR Green DNA, 72 h; series mostly up to 28.7 µM. Put shortly:
as §2

Where [19] appears, read: measured here: PEO1 parental Z-AUC.

Molecules are shown by their SMILES. Records with an inconclusive call do not appear. Activity calls are given as the source filed them. Unless noted, calls come from the whole dose curve; as a rule, active = well fitted curve in the direction sought with a large enough effect; inconclusive = small, poorly fitted or top-dose-only effect, or another doubt; inactive = no such curve, though single readings can be large; an effect the other way counts as inactive or inconclusive.

Consider `CN1CCN(c2ccc3nc(-c4c(N)c5c(F)cccc5[nH]c4=O)[nH]c3c2)CC1`, for which the Potency was 16.6 µM (active) in assay [1]; 3.32 µM (active) in assay [2]; 16.6 µM (active) in assay [3]; 3.72 µM (active) in assay [4]; 18.7 µM (active) in assay [5]; 13.2 µM (active) in assay [6]. Besides, the Potency in assay [7] is 2.09 µM (active); in assay [8], 3.32 µM (active); in assay [9], 2.35 µM (active); in assay [10] it was 5.9 µM (active); in [11], 5.26 µM (active); in [12], 29.6 µM (active). Also, the Potency in assay [13] is 10.5 µM (active); in assay [14], 14.8 µM (active). In addition, the figures for the Z-AUC in assay [15], in assay [15] (setting [19]) and in [15] (measured here: PEO4 Z-AUC) were -0.169 (inactive), -0.682 and -0.379, respectively.

With `O=c1[nH]nc(Sc2ncc([N+](=O)[O-])s2)n1-c1ccc2c(c1)OCCO2`, the Potency in [1] is 2.09 µM (active); in [2] it was 0.935 µM (active); in assay [3], 2.96 µM (active); in assay [4], 2.09 µM (active); in assay [5], 4.18 µM (active); in assay [6], 2.64 µM (active). In addition, the Potency is 2.09 µM (active) in [7]; 2.09 µM (active) in [8]; 2.35 µM (active) in assay [9]; 2.35 µM (active) in [10]; 0.743 µM (active) in [11]; 1.48 µM (active) in [16]. The Potency in assay [12] is 3.72 µM (active); in assay [17], 8.33 µM (active); in assay [13], 2.96 µM (active); in [14], 2.96 µM (active). Besides, the Z-AUC in [15] was 0.0772 (inactive); in [15] (setting [19]), 0.187; in assay [15] (measured here: PEO4 Z-AUC), -0.291.

Consider `CCC1=C[C@@H]2CN(C1)Cc1c([nH]c3ccccc13)[C@@](C(=O)OC)(c1cc3c(cc1OC)N(C)[C@@H]1[C@@](O)(C(=O)OC)[C@H](OC(C)=O)[C@]4(CC)C=CCN5CC[C@]31[C@@H]54)C2`, for which the Potency in assay [18] (parasite line A) is 3.16 µM (active); in assay [18] (parasite line B) it was 5.01 µM (active); in the assay on 3D7, 3.16 µM (active).

Take `CCN(CC)CCCCNc1ncc2cc(-c3cc(OC)cc(OC)c3)c(NC(=O)NC(C)(C)C)nc2n1`: the Potency in assay [1] is 33.2 µM (active); in [2] it was 18.7 µM (active); in [3], 16.6 µM (active); in [4], 14.8 µM (active); in assay [6] it was 18.7 µM (active); in [7] it was 5.9 µM (active). The Potency in [8] is 8.33 µM (active); in assay [9] it was 10.5 µM (active); in [10] it was 16.6 µM (active); in [11] it was 20.9 µM (active); in [16] it was 5.26 µM (active); in assay [17] it was 20.9 µM (active). Further, the Potency in assay [13] is 23.5 µM (active). Also, the Z-AUC was -1.19 (inactive) in [15], 1.07 in [15] (setting [19]) and 0.00955 in [15] (measured here: PEO4 Z-AUC).

For the molecule `O=C(O)[C@H](Cc1c[nH]c2ccccc12)N1C(=O)c2ccccc2C1=O`, the Potency result in [1], in assay [3], in [4], in assay [17], in assay [13] and in assay [14] was “inactive” each time. In addition, the Potency is 30.3 µM (active) in assay [2] and 48.1 µM (active) in assay [9]. Also, in assay [5], the viability was 111% (inactive). Moreover, the viability (% of DMSO control) in [10] is 115% [at 92.2 µM] (active). Also, the values for the Z-AUC in assay [15], in assay [15] (setting [19]) and in assay [15] (measured here: PEO4 Z-AUC) were 1.05 (inactive), 0.982 and 0.872, respectively.

Take `Cc1ccc(C(=O)Nc2ccc(CN3CCN(C)CC3)c(C(F)(F)F)c2)cc1C#Cc1cnc2cccnn12`: the Potency in assay [1] is 3.32 µM (active); in [2], 0.264 µM (active); in assay [3], 1.48 µM (active); in [4], 0.59 µM (active); in assay [6], 14.8 µM (active); in assay [7] it was 0.662 µM (active). In addition, the Potency in assay [8] was 1.32 µM (active); in [9], 1.32 µM (active); in assay [10], 0.59 µM (active); in assay [11], 0.935 µM (active); in assay [16], 1.18 µM (active); in [12], 11.8 µM (active). For the same molecule, the Potency in assay [17] is 5.26 µM (active); in assay [13], 1.48 µM (active); in assay [14], 7.43 µM (active). Further, the Z-AUC in [15] is -2.19 (inactive); in assay [15] (setting [19]), -1.43; in assay [15] (measured here: PEO4 Z-AUC), -0.606.
